The values that follow come from PubChem BioAssay AID463218 (Sanford-Burnham Center for Chemical Genomics, 2010).

Screen size: about 4,400 compounds; about 3,700 (84%) were called active.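 Rule for the calls: active = inhibition above about 39% in either of two replicate wells at 20 µM (limit read from the data); inactive = the rest.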 So high a share suggests a set chosen from earlier hits. The list is a sample of the results.

For orientation: inhibition means the change of the read-out against control, counted positive when it falls.

The assay in a line: growth inhibition of tim23-1 ts yeast, retest – luminescence, single concentration, confirmation (AID 463218).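 Note: temperature-sensitive tim23-1 mutant grown at 25 °C; 0% = DMSO wells with yeast and 100% = medium wells without yeast.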 As to conditions: S. cerevisiae tim23-1 growth, BacTiter-Glo luminescence, 24 h; at 20 µM; stronger effect = higher value.
Consider `COc1ccc(Nc2nc(N)nc(CSC(=S)N3CCC(C)CC3)n2)cc1`, for which the inhibition was 49.7% (active).

For `O=C(Nc1nnc(SCc2c(Cl)cccc2Cl)s1)C1CCCO1` (centres undefined), the inhibition is 49.7% (active).

With `CCCCC(CC)CNC(=O)C(=O)C1C(=O)Nc2ccccc21` (centres undefined), the inhibition is 41.6% (active).

For `Cc1ccc2cc3cc(C(=O)N4CCCCCC4)oc3nc2c1`, the inhibition is 56% (active).

Regarding `N/C(=N\OC(=O)c1cc(-c2ccccc2)nc2ccccc12)c1ccncc1`, the inhibition is 80.8% (active).

Consider `O=C(Cc1c(F)cccc1Cl)Nc1ncc([N+](=O)[O-])s1`, for which the inhibition was 71.3% (active).

For the molecule `COc1ccc(CS(=O)/C(Cl)=C(/Cl)C(=O)Nc2ccc(OC)nc2)cc1` (centres undefined), the inhibition is -9.55% (inactive).

Consider `O=C1CC(Sc2ncn[nH]2)C(=O)N1c1ccccc1` (centres undefined), for which the inhibition is 37.8% (inactive).

`Cc1ccccc1C(=O)NC(=S)NC1CC1`: the inhibition is 12.2% (inactive).

With `CC(=O)N1N=C(c2ccncc2)OC1(Cc1ccccc1)Cc1ccccc1`, the inhibition was 49.8% (active).

On to `COc1ccc(S(=O)(=O)N2CCN(C(C)C(=O)Nc3ccc(C(C)C)cc3)CC2)cc1` (centres undefined), for which the inhibition was 51.4% (active).

For `O=C(COC(=O)c1ccc(O)cc1O)c1ccc2c(c1)OCCO2`, the inhibition was 21% (inactive).

For `O=c1nc2s/c(=C\c3ccco3)c(=O)n2nc1Cc1ccccc1`, the inhibition was -20.4% (inactive).

Take `Cc1ccc2nc(-c3ccc(NC(=O)c4cccnc4)cc3)oc2c1`: the inhibition is 42.7% (active).

Turning to `CCSC1=C(C#N)C(=O)n2c1cc1c2CCCC1`, the inhibition was 56.1% (active).

For the molecule `O=C(/C=C/c1ccccc1)c1ccccc1O`, the inhibition is 62.4% (active).

Regarding `COc1ccc(NC(=O)Nc2cccc3cccnc23)cc1`, the inhibition is 42.3% (active).

Consider `Cc1nn(Cc2ccc(Cl)c(Cl)c2)c(C)c1NC(=O)c1cc(C2CC2)on1`, for which the inhibition is 59.7% (active).

`COc1ccc(C(=O)O/N=C(\N)Cc2ccc(Cl)cc2Cl)cc1OC`: the inhibition is 52.8% (active).

With `Cc1cccc(-c2nc(Nc3ccc(O)cc3)c3ccccc3n2)c1`, the inhibition is -19.6% (inactive).

For `c1ccc(-c2nc(NCc3ccco3)c3ccccc3n2)cc1`, the inhibition was 64.7% (active).

In the case of `O=C(N[C@H]1C/C=C\C(c2cccc(F)c2)N(Cc2ccccc2)C(=O)C1)OCC1c2ccccc2-c2ccccc21` (some centres undefined), the inhibition was 40% (active).

For the molecule `COc1cc(SC)ccc1C(=O)Nc1nc(C)cs1`, the inhibition was 57.5% (active).

Regarding `COc1ccc(C(=O)NC(=S)NC2CCCCC2)cc1`, the inhibition is 59.2% (active).

`COc1ccc(NC(=O)/C(Cl)=C(/Cl)S(=O)Cc2ccc(C)cc2)cn1` (centres undefined): the inhibition is 27.6% (inactive).

With `Clc1ccc(Nc2nc(-c3cccs3)cs2)nc1`, the inhibition is 68.5% (active).

Regarding `CCOc1cc(/C=C2\SC(N3CCCC(C)C3)=NC2=O)ccc1O` (centres undefined), the inhibition was 43% (active).

Regarding `O=C1[C@@H](c2ccccc2)[C@@H](c2ccccc2)N1c1cccnc1`, the inhibition was 71.3% (active).

As to `Cc1ccc2nc(Nc3ccccc3)cc(C)c2c1`, the inhibition is 43.1% (active).

Regarding `Cc1cccc(NC(=O)c2nc(S(=O)(=O)Cc3ccccc3)ncc2Cl)c1`, the inhibition was -88.7% (inactive).

Turning to `O=C(Nc1ccccc1)c1nnsc1S(=O)(=O)c1ccc(Cl)cc1`, the inhibition is 93% (active).

On to `S=C(NCCCc1ccccc1)Nc1ccc(Br)cc1`, for which the inhibition was 54.3% (active).

For `CCOc1ccc(C(c2c(C)[nH][nH]c2=O)c2c(C)[nH][nH]c2=O)cc1OCC`, the inhibition is 41.6% (active).

As for `O=C(N/N=C/C=C/c1ccco1)c1cccs1`, the inhibition is 68.9% (active).

For `COc1ccc(C(=O)Nc2ccccc2C(=O)N/N=C/c2ccc(O)c(OC)c2)cc1`, the inhibition is 98.3% (active).

For `C/C(=N/NC(=O)c1cc(Cl)ccc1O)C12CC3CC(CC(C3)C1)C2`, the inhibition was 59.9% (active).

As to `Cc1cccc(NC(=S)Nc2ccc(Cl)c(Cl)c2)c1`, the inhibition is 63.8% (active).

As to `COC(C/C=C/C(=O)[C@@H](C)OCc1ccccc1)OC`, the inhibition was 55.2% (active).

In the case of `Cc1nn(CC(=O)Nc2nc3ccccc3s2)c(C)c1[N+](=O)[O-]`, the inhibition is 54% (active).

With `CNC(=O)/C(C#N)=C/c1c(F)cccc1Cl`, the inhibition was 71.8% (active).

Regarding `O=C(Nc1ccc2oc(-c3ccccc3F)nc2c1)c1ccco1`, the inhibition is 82.7% (active).

Consider `Cc1cc(C(=O)N/N=C\C(Br)=C\c2ccccc2)c(C)o1`, for which the inhibition was 50.8% (active).

Turning to `O=C1C(=O)N(CC2COc3ccccc3O2)c2ccccc21` (centres undefined), the inhibition was 46.6% (active).

`COCCNC(=O)/C(C#N)=C/c1cccc(OCc2ccccc2)c1`: the inhibition is 67% (active).

Consider `N#C/C(=C\c1ccccc1C(F)(F)F)C(=O)Nc1ccccc1F`, for which the inhibition is 71.7% (active).

For `Cc1cc(C)nc(S/C=C/C(=O)c2ccccc2)n1`, the inhibition was 87.6% (active).

Consider `CN(C)/N=C/c1cn(-c2ccccc2)nc1-c1cccnc1`, for which the inhibition is 43% (active).

For `Cc1ccc(Nc2nc(-c3ccc(O)cc3O)cs2)nc1`, the inhibition is 70.4% (active).

For `O=C1Nc2ccccc2/C1=C/c1ccnc2ccccc12`, the inhibition was 56.8% (active).

For the molecule `CCc1ccc(C(=O)NC(=S)Nc2ccccc2N2CCOCC2)cc1`, the inhibition was 49.2% (active).

For `O=C(NCCc1ccc(F)cc1)c1ccc(S(=O)(=O)N2CCCCC2)cc1`, the inhibition was 56% (active).

As for `CCc1ccccc1NC(=O)CN(c1ccc(OC)cc1OC)S(=O)(=O)c1ccccc1[N+](=O)[O-]`, the inhibition is 32.9% (inactive).

As to `Cc1ccc(Oc2cnn(-c3ccccc3)c(=O)c2Br)cc1`, the inhibition was 39.4% (active).

For the molecule `CC1CCCC(C)N1C(=O)CN1CCN(c2nc(-c3ccc(F)cc3)cs2)CC1` (centres undefined), the inhibition was 54.5% (active).

On to `CCn1c2ccccc2c2cc(NC(=S)N3CCOCC3)ccc21`, for which the inhibition is 31.6% (inactive).

With `CN1C(=O)/C(=N/OC(=O)c2ccccc2Br)c2ccccc21`, the inhibition was -64.7% (inactive).

Take `O=[N+]([O-])c1ccc(N=Cc2c(O)ccc3ccccc23)cc1`: the inhibition is 61.4% (active).

Regarding `O=C(N/N=C\c1cccc(Br)c1)c1ccccc1-n1cccc1`, the inhibition was 50.8% (active).

For `Cc1ccc(-c2ccc(/C=N/NC(=O)CN3CCOCC3)o2)cc1[N+](=O)[O-]`, the inhibition is 76.8% (active).

Regarding `O=C(CNC(=O)OCc1ccccc1)Oc1cc2oc(=O)cc(-c3ccccc3)c2cc1Cl`, the inhibition is 31.1% (inactive).

In the case of `Oc1ccc(Br)cc1/C=N/Nc1ccccn1`, the inhibition is 65.5% (active).

Consider `CC1CCC2CCCCC2N1C(=O)c1cc([N+](=O)[O-])cc([N+](=O)[O-])c1` (centres undefined), for which the inhibition is 42.8% (active).

For the molecule `Oc1c(CN2CCN(c3ccc(F)cc3)CC2)cc(Cl)c2cccnc12`, the inhibition was 54.9% (active).

As to `O=C(NC(=S)Nc1cccc2c(O)cccc12)c1cccc(Br)c1`, the inhibition was 23.2% (inactive).
